# Screens (PubChem BioAssay)
# RMI-FANCM inh – disruptors of RMI1/RMI2 association with MM2 peptide – biochemical, fluorescence polarization, human, primary screen; RMI core complex (RMI1/RMI2) binding to FANCM MM2 peptide, human; hit rate 0.58% among 70,000; AID 1159607, 2016; RMI core complex with F-MM2 peptide; hits give low values; FP signal (polarization) at 33 µM; in the data active means FP signal below about 40
# Numbers stand for hits; . = inactive; ! = a repeat was not active. This is one part of a sample in which hits are shown more often than they occur.
SMILES,RMI-FANCM inh
Cc1ccc(N=C2C=C(Cl)C(=O)C(Cl)=C2)cc1,.
O=C1C=CC(=NS(=O)(=O)c2ccc3ccccc3c2)C=C1,.
O=C(Nc1cccc(Cl)c1)c1ccc(Br)o1,.
O=C(NCC1CCN(Cc2ccccc2)CC1)C(=O)Nc1ccccc1,.
CCN1CCCc2cc(CCNC(=O)c3ccccc3C(F)(F)F)ccc21,0
CC1(C)CC2C1CCC1(C)OC2(C)CCC1O (centres undefined),-8
O=C(CCc1ccccc1)N/N=C\c1ccccc1,.
O=c1[nH]c2c(s1)C1c3ccccc3OCC1CS2 (centres undefined),.
COCCNC(=O)Cn1nc(-c2ccc(F)cc2)c2sc(N3CCCC3)nc2c1=O,.
O=C(/C=C/c1ccco1)c1c(-c2ccccc2)c2cc(Br)ccc2[nH]c1=O,.
CCOC(=O)N1CCN(C(c2ccncc2)c2c(C)[nH]c3ccccc23)CC1 (centres undefined),.
CC(C)(C)NC[C@H](O)COc1cccc2c1CCCC2=O,.
CCC(C)(C)C1CCc2oc3c(cc(NS(=O)(=O)c4cccc([N+](=O)[O-])c4)c4ccccc43)c2C1 (centres undefined),32!
COC(=O)c1c(NC(=O)C(C)C)sc2c1CCN(Cc1ccccc1)C2,.
CCOc1ccc(-c2noc(Cn3nc(-c4ccc(F)cc4)ccc3=O)n2)cc1OC,.
Cc1ccc(NC(=O)NCCS(=O)(=O)c2c(C)n(Cc3ccccc3)c3ccccc23)cc1C,31
CCn1c(SCC(=O)NCc2ccccc2OC)nc2c(-c3ccc(C)cc3)csc2c1=O,.
O=C(NCc1cccs1)c1ccc2nccnc2c1,.
O=C(Nc1cccc(C(F)(F)F)c1)c1ccc([N+](=O)[O-])o1,.
CN(C)c1ccc(C2=CC(C3CC3)=C(C#N)C(=C(C#N)C#N)N2)cc1,31
CC(C)N1CCc2c(sc(NC(=O)Cc3ccc(F)cc3)c2-c2nc3ccccc3s2)C1,.
CC(CCC(=O)O)[C@H]1CCC2C3CC[C@@H]4CC(=O)CC[C@]4(C)C3C=C[C@@]21C (some centres undefined),.
CCOc1cc(S(=O)(=O)N2CCN(c3cccc(C(F)(F)F)c3)CC2)c(OCC)cc1C,.
CCOc1ccccc1C(=O)Nc1ccc(-c2nc3cccnc3s2)cc1,.
COCCn1c(=NC(=O)C(c2ccccc2)c2ccccc2)sc2cc(Cl)ccc21,.
SMILES,RMI-FANCM inh
Cc1ccc(-n2c(C)nc3ccc(NC(=O)Nc4ccc(F)c(Cl)c4)cc3c2=O)cc1,.
O=C1c2ccc3ccccc3c2-c2cccc3cccc1c23,.
CC(=O)N1CCN(Cc2nc(-c3ccco3)cs2)CC1,.
Cn1nccc1-c1nnc(NC(=O)c2ccc(Br)o2)o1,.
O=C(c1ccc(S(=O)(=O)N2CCOCC2)cc1)N1CCN(CCN2C(=O)c3cccc4cccc(c34)C2=O)CC1,.
FC(F)(F)c1cccc(Nc2nc3ccc(Br)cc3c(-c3ccccc3)c2-c2cc(-c3ccccc3)c3cc(Br)ccc3n2)c1,.
Cc1ccc(C(=O)Nc2ccc(C(=O)NCCNC(=O)c3ccccc3Cl)cc2)cc1,.
COc1cc(CSc2nc(CC(=O)Nc3cccc(C)c3C)cs2)cc(OC)c1,.
Cc1ccc(N=C2CSC(=O)N2)cc1,.
O=C(O)c1ccc(S(=O)(=O)N2CCc3ccccc32)cc1,.
CCc1ccc(S(=O)(=O)N2CCN(c3ccc(-c4ccco4)nn3)CC2)s1,.
CC1(C)CC2C1CCC1(C)OC1CCC2(C)O (centres undefined),.
CCOC(=O)c1c(C)oc2c1c(C=NC1CC(C)(C)NC(C)(C)C1)c(O)c1ccccc12,8
Cc1ccc(-c2ccc(/C=C(\C#N)c3nc4ccccc4s3)o2)c([N+](=O)[O-])c1,.
O=C1NC(=Nc2ccccc2)SC1Cc1cccc([N+](=O)[O-])c1 (centres undefined),-6
O=C(Nc1ccccc1-c1nc2ccccc2[nH]1)C1CCN(S(=O)(=O)c2ccc(Cl)s2)CC1,.
COC(=O)c1ccccc1NC1=CC(=NS(=O)(=O)c2ccc(F)cc2)c2ccccc2C1=O,.
O=C(O[C@@H]1Cc2c(O)cc(O)cc2O[C@@H]1c1cc(O)c(=O)c2c(O)c(O)cc([C@H]3Oc4cc(O)cc(O)c4C[C@H]3O)c2c1)c1cc(O)c(O)c(O)c1,.
CCOC(=O)c1c(NC(=O)CCS(=O)(=O)c2ccc(Cl)cc2)sc2c1CCN(C(C)=O)C2,.
Cc1ccc(-n2ncc3c2ncn2nc(-c4ccccc4O)nc32)c(C)c1,.
CCOc1ccc2ncc(C#N)c(Nc3cccc(SC)c3)c2c1,.
O=C1C=CC(=NS(=O)(=O)c2ccc(F)cc2)C=C1,2
COC(=O)c1ccc(Cn2nc(C3CC3)c3cnn(-c4ccc(F)cc4)c3c2=O)cc1,.
NC(=O)c1ccccc1NC(=O)C1CCN(c2ccc(-c3ccc(F)cc3)nn2)CC1,.
COc1ccc(S(=O)(=O)NCc2ccco2)c(C)c1C,.
SMILES,RMI-FANCM inh
CC(=O)N1CCc2c(sc(NC(=O)CS(=O)(=O)c3ccc(Cl)cc3)c2C(N)=O)C1,15
CCOC(=O)N1CCN(CC(O)COc2ccc(-c3ccccc3)cc2)CC1 (centres undefined),.
CC(C)CNC(=O)Nc1c[nH]c2ccccc12,.
Cn1ccnc1N1CCN(C(=O)C2CC2)CC1,.
Cc1cc(O)c2c(c1)C(=O)c1cccc(O)c1C2=O,.
CCOC(=O)N1CCc2c(sc(NC(=O)c3ccc(Br)s3)c2-c2nc3ccccc3s2)C1,6
O=C(CCS(=O)(=O)c1ccc(Cl)cc1)Nc1nnc(-c2ccncc2)o1,.
CCN1CCCc2cc(CCNC(=O)c3ccc(OC)c(OC)c3)ccc21,.
O=c1[nH]c2c(s1)C(c1ccc(Cl)cc1)C1C3CCC(C3)C1S2 (centres undefined),16
O=C1CC(c2ccccc2)CC(=O)N1c1ccccc1,.
O=C1c2cccc3cc([N+](=O)[O-])cc(c23)C(=O)N1CCCN1CCOCC1,17
Cc1ccc(-c2nc3c(c(SCC(=O)Nc4cccc(C(=O)O)c4)n2)Cc2ccccc2O3)cc1,.
CCCN1C(=O)C(C)(C)COc2ccc(NS(=O)(=O)c3ccc(C)c(Cl)c3)cc21,.
O=C1CC(c2ccc(O)cc2)Oc2cc(O)cc(O)c21 (centres undefined),.
COc1ccc(C(=O)Nc2ccc3c(c2)CN(C(C)=O)CC3)cc1OC,.
CC(C)(C)NCC(O)COc1cccc2c1C[C@H](O)[C@H](O)C2 (some centres undefined),-57!
Cc1cc(C(=O)N/N=C\C(Br)=C\c2ccccc2)n[nH]1,.
COc1cc2cc(=O)[nH]c(C)c2cc1OC,.
Cc1ccc(-n2ncc3c(NCCc4ccc(S(N)(=O)=O)cc4)ncnc32)cc1C,.
Cc1ccc(N=C2NC(=O)/C(=C/c3cccnc3)S2)cc1,.
CC1(C)S[C@@H]2[C@H](NC(=O)COc3ccccc3)C(=O)N2[C@H]1C(=O)O,32
Cc1ccc2c(c1)Cc1c(nc(-c3ccccc3)nc1SCC(=O)Nc1cccc(C(=O)O)c1)O2,14
CN1CCCc2cc(CCNC(=O)c3ccccc3Cl)ccc21,.
NS(=O)(=O)c1ccc(CCNC(=O)CCC2NC(=O)c3ccccc3NC2=O)cc1 (centres undefined),.
O=C(CCS(=O)(=O)c1ccc(Cl)cc1)Nc1nnc(-c2ccc(F)cc2)o1,34
C=CCn1c(SCC(=O)Nc2cccc(C(C)=O)c2)nc2sc3c(c2c1=O)CCC(C)C3 (centres undefined),.
COc1ccc2nc(N3CCN(C(=O)c4cccc(F)c4)CC3)sc2c1,.
